{"source": "PubChem BioAssay (Tox21)", "key": {"[1]": {"assay": "cAMP Responsive Elements (CRE) small molecule antagonists, cell-based qHTS assay: qHTS cell viability counter screen (AID 2060913); also: nearly all actives have a fitted effect of over 40% in size", "outline": "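CRE-bla HEK293T cells were seeded in assay medium with 10% dialyzed FBS, incubated 18 hrs at 37 C, then exposed to compounds plus 0.25 uM final NKH477 for 3 hrs. Viability was read by CellTiter-Glo luminescence after 30 min, in the same wells.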"}, "[2]": {"assay": "cAMP Responsive Elements (CRE) small molecule agonists, cell-based qHTS assay: qHTS cell viability counter screen (AID 2060914); also: nearly all actives have a fitted effect of over 50% in size", "outline": "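HEK 293T CRE-bla; DMEM + 10% dialyzed FBS, 25 mM HEPES; 18 h pre-incubation; compound 3 h, 37 °C/5% CO2; CellTiter-Glo added after reporter read; luminescence after 30 min RT.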"}}, "note": "Results filed as inconclusive are left out. Where a call stands in place of a potency, no number is given. Calls of active or inactive are those of the source. Calls follow the shape of the dose curve; as a rule, active = well fitted cell-killing curve with a large enough effect in the repeat runs; inconclusive = weak or mixed curves, or effect the other way; inactive = flat fitted curve, though single readings scatter. Potency is read from the fitted curve at half-maximal effect."}
{"smiles": "Cc1ncc(CO)c(CO)c1O", "values": [{"measurement": "Potency", "setting": "[1]", "value": "inactive"}, {"measurement": "Potency", "setting": "[2]", "value": "inactive"}]}
{"smiles": "CN(C)CCOC(c1ccccc1)c1ccccc1", "values": [{"measurement": "Potency", "setting": "[1]", "value": "inactive"}, {"measurement": "Potency", "setting": "[2]", "value": "inactive"}]}
{"smiles": "COc1ccc(N)c(C)c1", "values": [{"measurement": "Potency", "setting": "[1]", "value": "inactive"}, {"measurement": "Potency", "setting": "[2]", "value": "inactive"}]}
{"smiles": "COC(=O)c1ccc(O)cc1", "values": [{"measurement": "Potency", "setting": "[1]", "value": "inactive"}, {"measurement": "Potency", "setting": "[2]", "value": "inactive"}]}
{"smiles": "O=C(O)CCNC(=O)c1ccc(N=Nc2ccc(O)c(C(=O)O)c2)cc1", "values": [{"measurement": "Potency", "setting": "[1]", "value": "inactive"}, {"measurement": "Potency", "setting": "[2]", "value": "inactive"}]}
{"smiles": "CCCCCCCCCCl", "values": [{"measurement": "Potency", "setting": "[1]", "value": "inactive"}, {"measurement": "Potency", "setting": "[2]", "value": "inactive"}]}
{"smiles": "Cc1ccc(Nc2ccc(O)c3c2C(=O)c2ccccc2C3=O)cc1", "values": [{"measurement": "Potency", "setting": "[1]", "value": "inactive"}, {"measurement": "Potency", "setting": "[2]", "value": "inactive"}]}
{"smiles": "O=c1[nH]cnc2nc[nH]c12", "values": [{"measurement": "Potency", "setting": "[1]", "value": "inactive"}, {"measurement": "Potency", "setting": "[2]", "value": "inactive"}]}
{"smiles": "N/C(=N\\N=C\\c1ccc(Cl)cc1)N/N=C/c1ccc(Cl)cc1", "values": [{"measurement": "Potency", "setting": "[1]", "value": "inactive"}, {"measurement": "Potency", "setting": "[2]", "value": "inactive"}]}
{"smiles": "Nc1cccc(N)n1", "values": [{"measurement": "Potency", "setting": "[1]", "value": "inactive"}, {"measurement": "Potency", "setting": "[2]", "value": "inactive"}]}
{"smiles": "NC(CSCC(=O)O)C(=O)O", "note": "(stereo not given)", "values": [{"measurement": "Potency", "setting": "[1]", "value": "inactive"}, {"measurement": "Potency", "setting": "[2]", "value": "inactive"}]}
{"smiles": "O=C(Nc1ccc2c(c1)Cc1ccccc1-2)C(F)(F)F", "values": [{"measurement": "Potency", "setting": "[1]", "value": "inactive"}, {"measurement": "Potency", "setting": "[2]", "value": "inactive"}]}
{"smiles": "CCOc1ccc(NC(=O)CC(C)=O)cc1", "values": [{"measurement": "Potency", "setting": "[1]", "value": "inactive"}, {"measurement": "Potency", "setting": "[2]", "value": "inactive"}]}
{"smiles": "C/C(=C(\\CCO)SS/C(CCO)=C(\\C)N(C=O)Cc1cnc(C)nc1N)N(C=O)Cc1cnc(C)nc1N", "values": [{"measurement": "Potency", "setting": "[1]", "value": "inactive"}, {"measurement": "Potency", "setting": "[2]", "value": "inactive"}]}
{"smiles": "CCCOc1sc(C(=O)N2CCC(c3cc(CN)ccc3F)CC2)c(C)c1Br", "values": [{"measurement": "Potency", "setting": "[1]", "value": "56 µM (active)"}, {"measurement": "Potency", "setting": "[2]", "value": "inactive"}]}
{"smiles": "Brc1cc(Br)c(Oc2cc(Br)c(Br)cc2Br)cc1Br", "values": [{"measurement": "Potency", "setting": "[1]", "value": "inactive"}, {"measurement": "Potency", "setting": "[2]", "value": "inactive"}]}
{"smiles": "CCCCC(CC)COC(=O)CCCCC(=O)OCc1ccccc1", "note": "(stereo not given)", "values": [{"measurement": "Potency", "setting": "[1]", "value": "inactive"}, {"measurement": "Potency", "setting": "[2]", "value": "inactive"}]}
{"smiles": "OCCCCC(O)CO", "note": "(stereo not given)", "values": [{"measurement": "Potency", "setting": "[1]", "value": "inactive"}, {"measurement": "Potency", "setting": "[2]", "value": "inactive"}]}
{"smiles": "CC(C)(C)C(=O)/C=C/c1ccc(Cl)cc1", "values": [{"measurement": "Potency", "setting": "[1]", "value": "inactive"}, {"measurement": "Potency", "setting": "[2]", "value": "inactive"}]}
{"smiles": "CC(C)OC(=O)C(C(=O)OC(C)C)=C1SC=CS1", "values": [{"measurement": "Potency", "setting": "[1]", "value": "inactive"}, {"measurement": "Potency", "setting": "[2]", "value": "inactive"}]}
{"smiles": "C[C@@H](C1=C(CCN(C)C)Cc2ccccc21)c1ccccn1", "values": [{"measurement": "Potency", "setting": "[1]", "value": "inactive"}, {"measurement": "Potency", "setting": "[2]", "value": "inactive"}]}
{"smiles": "Nc1ccc(C(=O)N2CC3CC(CN(Cc4ccccc4)C3)C2)cc1", "values": [{"measurement": "Potency", "setting": "[1]", "value": "inactive"}, {"measurement": "Potency", "setting": "[2]", "value": "inactive"}]}
{"smiles": "CCCCOC(=O)CC(CC(=O)OCCCC)(OC(C)=O)C(=O)OCCCC", "values": [{"measurement": "Potency", "setting": "[1]", "value": "inactive"}, {"measurement": "Potency", "setting": "[2]", "value": "inactive"}]}
{"smiles": "Nc1ccc(S(=O)(=O)Nc2ccccn2)cc1", "values": [{"measurement": "Potency", "setting": "[1]", "value": "inactive"}, {"measurement": "Potency", "setting": "[2]", "value": "inactive"}]}
{"smiles": "O=c1[nH]c(=O)n([C@H]2O[C@H](CO)[C@@H](O)[C@@H]2O)cc1/C=C\\Br", "values": [{"measurement": "Potency", "setting": "[1]", "value": "inactive"}, {"measurement": "Potency", "setting": "[2]", "value": "inactive"}]}
{"smiles": "CC(C)(Sc1cc(C(C)(C)C)c(O)c(C(C)(C)C)c1)Sc1cc(C(C)(C)C)c(O)c(C(C)(C)C)c1", "values": [{"measurement": "Potency", "setting": "[1]", "value": "inactive"}, {"measurement": "Potency", "setting": "[2]", "value": "inactive"}]}
{"smiles": "CCc1cccc(CC)c1", "values": [{"measurement": "Potency", "setting": "[1]", "value": "inactive"}, {"measurement": "Potency", "setting": "[2]", "value": "inactive"}]}
{"smiles": "CC(C)(C)OC(=O)N1C[C@@H](F)C[C@H]1C(=O)O", "values": [{"measurement": "Potency", "setting": "[1]", "value": "inactive"}, {"measurement": "Potency", "setting": "[2]", "value": "inactive"}]}
{"smiles": "CCCOCCOCCO", "values": [{"measurement": "Potency", "setting": "[1]", "value": "inactive"}, {"measurement": "Potency", "setting": "[2]", "value": "inactive"}]}
{"smiles": "CC(Cc1ccc(O)c(O)c1)C(C)Cc1ccc(O)c(O)c1", "note": "(stereo not given)", "values": [{"measurement": "Potency", "setting": "[1]", "value": "inactive"}, {"measurement": "Potency", "setting": "[2]", "value": "inactive"}]}
{"smiles": "C#C[C@]1(O)CC[C@H]2[C@@H]3CCc4cc(OC)ccc4[C@H]3CC[C@@]21C", "values": [{"measurement": "Potency", "setting": "[1]", "value": "inactive"}, {"measurement": "Potency", "setting": "[2]", "value": "inactive"}]}
{"smiles": "O=S1(=O)c2cccc3cccc(c23)N1CCCN1CCN(c2ccc(F)cc2)CC1", "values": [{"measurement": "Potency", "setting": "[1]", "value": "inactive"}, {"measurement": "Potency", "setting": "[2]", "value": "inactive"}]}
{"smiles": "COc1cccc(O)c1O", "values": [{"measurement": "Potency", "setting": "[1]", "value": "inactive"}, {"measurement": "Potency", "setting": "[2]", "value": "inactive"}]}
{"smiles": "CCCCCCCCCCCCC(=O)O", "values": [{"measurement": "Potency", "setting": "[1]", "value": "inactive"}, {"measurement": "Potency", "setting": "[2]", "value": "inactive"}]}
{"smiles": "O=S1(=O)CC(Cl)(Cl)C(Cl)(Cl)C1", "values": [{"measurement": "Potency", "setting": "[1]", "value": "15.4 µM (active)"}, {"measurement": "Potency", "setting": "[2]", "value": "34.4 µM (active)"}]}
{"smiles": "Cc1ccnc(N)c1", "values": [{"measurement": "Potency", "setting": "[1]", "value": "inactive"}, {"measurement": "Potency", "setting": "[2]", "value": "inactive"}]}
{"smiles": "[Ca+2]", "values": [{"measurement": "Potency", "setting": "[1]", "value": "inactive"}, {"measurement": "Potency", "setting": "[2]", "value": "inactive"}]}
{"smiles": "CC(C)OC=O", "values": [{"measurement": "Potency", "setting": "[1]", "value": "inactive"}, {"measurement": "Potency", "setting": "[2]", "value": "inactive"}]}
{"smiles": "O=c1c(O)c(O)c1=O", "values": [{"measurement": "Potency", "setting": "[1]", "value": "inactive"}, {"measurement": "Potency", "setting": "[2]", "value": "inactive"}]}
{"smiles": "CNC[C@H](O)c1cccc(O)c1", "values": [{"measurement": "Potency", "setting": "[1]", "value": "inactive"}, {"measurement": "Potency", "setting": "[2]", "value": "inactive"}]}
{"smiles": "COCCOCCOCCOCCOCCO", "values": [{"measurement": "Potency", "setting": "[1]", "value": "inactive"}, {"measurement": "Potency", "setting": "[2]", "value": "inactive"}]}
{"smiles": "CCCc1cc(=O)[nH]c(=S)[nH]1", "values": [{"measurement": "Potency", "setting": "[1]", "value": "inactive"}, {"measurement": "Potency", "setting": "[2]", "value": "inactive"}]}
{"smiles": "CNCCS(=O)(=O)O", "values": [{"measurement": "Potency", "setting": "[1]", "value": "inactive"}, {"measurement": "Potency", "setting": "[2]", "value": "inactive"}]}
{"smiles": "COc1cc(CCC(C)=O)ccc1O", "values": [{"measurement": "Potency", "setting": "[1]", "value": "inactive"}, {"measurement": "Potency", "setting": "[2]", "value": "inactive"}]}
{"smiles": "C[C@@H](O)[C@H]1C(=O)N2C(C(=O)O)=C([C@H]3CCCO3)S[C@H]12", "values": [{"measurement": "Potency", "setting": "[1]", "value": "inactive"}, {"measurement": "Potency", "setting": "[2]", "value": "inactive"}]}
